Data from the supplement of paper PMC6992640.
± gives the standard deviation of the averaged measurements.

Key:
Assay in all cases: cell viability (% of vehicle); higher = less cytotoxic
Settings in all cases: 10 µM; 72 h
[1] = tested on: HCI01 (cells of a triple-negative basal-like breast cancer xenograft)
[2] = tested on: HCI03 (cells of an ER-positive luminal breast cancer xenograft)
[3] = tested on: HCI09 (cells of a triple-negative luminal androgen receptor type breast cancer xenograft)
[4] = tested on: HCI11 (cells of an ER-positive luminal breast cancer xenograft)
[5] = tested on: HCI13 (cells of an ER-positive luminal breast cancer xenograft)
[6] = tested on: HCI16 (cells of a triple-negative basal-like breast cancer xenograft)
[7] = tested on: UCD52 (cells of a triple-negative basal-like breast cancer xenograft)
[8] = tested on: WHIM2 (cells of a triple-negative basal-like breast cancer xenograft)
[9] = tested on: WHIM30 (cells of a triple-negative basal-like breast cancer xenograft)
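Further: PDX cells carrying CMV promoter-driven luciferase, viability read as total photon flux per second by IVIS imaging following D-luciferin, vehicle control 0.1% DMSO.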

Row | Compound | cell viability [1] | cell viability [2] | cell viability [3] | cell viability [4] | cell viability [5] | cell viability [6] | cell viability [7] | cell viability [8] | cell viability [9]
1 | Cc1cnc(NC(=O)C2=C(O)c3ccccc3S(=O)(=O)N2C)s1 [Meloxicam (Mobic)] | 104 ± 10 | 125 | 96.1 ± 18 | 102 | 124 ± 5 | 88.8 | 80.5 ± 6.5 | 94 ± 12 | 81.3 ± 13
2 | CCOC(=O)C1=C(C)NC(C)=C(C(=O)OC)C1c1cccc(Cl)c1Cl (stereo not drawn) [Felodipine] | 116 ± 5 | 117 | 118 ± 6.6 | 114 | 112 ± 15 | 97.9 | 88.5 ± 2.3 | 102 ± 10 | 124 ± 2.7
3 | CN(CC=CC#CC(C)(C)C)Cc1cccc2ccccc12 [Terbinafine] | 105 ± 5.9 | 114 | 136 ± 70 | 108 | 111 ± 26 | 139 | 106 ± 3 | 73.1 ± 24 | 117 ± 3.4
4 | C[C@H]1COc2c(N3CCN(C)CC3)c(F)cc3c(=O)c(C(=O)O)cn1c23 [Levofloxacin] | 102 ± 26 | 109 | 88 ± 17 | 89.6 | 124 ± 50 | 123 | 88.7 ± 1.4 | 104 ± 12 | 132 ± 2.4
5 | Cn1c(=O)c2c(ncn2CC2OCCO2)n(C)c1=O [Doxofylline] | 110 ± 27 | 117 | 95.6 ± 12 | 100 | 82.8 ± 4.8 | 105 | 96.4 ± 3.6 | 102 ± 11 | 100 ± 9
6 | CC(C)NCC(O)COc1ccc(CCOCC2CC2)cc1.Cl (stereo not drawn) [Betaxolol HCl] | 132 ± 2.2 | 134 | 107 ± 34 | 107 | 87 ± 6.8 | 149 | 74.2 ± 1.6 | 101 ± 15 | 117 ± 1.3
7 | CCc1cccc2c3c([nH]c12)C(CC)(CC(=O)O)OCC3 (stereo not drawn) [Etodolac] | 117 ± 23 | 104 | 98.8 ± 27 | 97.2 | 97.3 ± 8 | 96.8 | 79.2 ± 9.2 | 92.6 ± 19 | 86 ± 8.4
8 | CN1C(C(=O)Nc2ccccn2)=C(O)c2sccc2S1(=O)=O [Tenoxicam] | 122 ± 9.7 | 126 | 114 ± 24 | 89.7 | 64.9 ± 7.4 | 119 | 87.2 ± 4.1 | 123 ± 33 | 159 ± 5.4
9 | CC12CCC3c4ccc(O)cc4CCC3C1CC(O)C2O (stereo not drawn) [Estriol] | 132 ± 20 | 118 | 125 ± 36 | 91.7 | 152 ± 25 | 152 | 105 ± 16 | 98.4 ± 8.9 | 150 ± 11
10 | CCC(C)(C)c1ccc(CC(C)CN2CC(C)OC(C)C2)cc1.Cl (stereo not drawn) [Amorolfine HCl] | 66.7 ± 39 | 129 | 88.4 ± 9.1 | 83.8 | 119 ± 36 | 119 | 58.3 ± 5.5 | 64.5 ± 32 | 166 ± 9.2
11 | CNC(=C[N+](=O)[O-])NCCSCc1ccc(CN(C)C)o1.Cl [Ranitidine] | 110 ± 5 | 125 | 112 ± 1.9 | 103 | 122 ± 6.4 | 122 | 89.9 ± 9.7 | 85.6 ± 2.9 | 113 ± 11
12 | CCCCOc1cc(C(=O)NCCN(CC)CC)c2ccccc2n1.Cl [Dibucaine (Cinchocaine) HCl] | 124 ± 13 | 154 | 92.3 ± 9.3 | 103 | 116 ± 5.1 | 101 | 68 ± 3.4 | 96.4 ± 5.9 | 109 ± 4.7
13 | CC(C)(C)NC(=O)C1CCC2C3CCC4NC(=O)C=CC4(C)C3CCC12C (stereo not drawn) [Finasteride] | 136 ± 20 | 115 | 103 ± 8.5 | 125 | 96.2 ± 4.9 | 99.8 | 81.1 ± 1.1 | 94 ± 1.5 | 156 ± 18
14 | NC(=O)c1cccnc1 [Nicotinamide] | 95.4 ± 11 | 114 | 95.5 ± 14 | 99.9 | 110 ± 5 | 107 | 99.57 ± 0.88 | 86.9 ± 12 | 94.7 ± 5.4
15 | Cc1nc2n(c(=O)c1CCN1CCC(c3noc4cc(F)ccc34)CC1)CCCC2O (stereo not drawn) [Paliperidone] | 106 ± 11 | 172 | 94.6 ± 17 | 86.3 | 117 ± 4 | 113 | 113 ± 7.6 | 135 ± 24 | 127 ± 4.2
16 | NCCCCCC(=O)O [(6-)ε-Aminocaproic acid] | 67.8 ± 37 | 136 | 90 ± 16 | 79.6 | 104 ± 5 | 101 | 77.2 ± 5.2 | 101 ± 24 | 155 ± 23
17 | OC[C@@H](O)[C@@H](O)[C@H](O)[C@H](O)CO [D-Mannitol] | 74.7 ± 26 | 95.7 | 93.1 ± 16 | 83.2 | 88.7 ± 6.7 | 114 | 74 ± 2.5 | 97.5 ± 16 | 115 ± 6.2
18 | CCC(Nc1ncnc2nc[nH]c12)c1nc2cccc(F)c2c(=O)n1-c1ccccc1 (stereo not drawn) [CAL-101 (Idelalisib, GS-1101)] | 91.6 ± 8.4 | 80.7 | 88.2 ± 19 | 76.8 | 51.9 ± 3.4 | 68.1 | 68.3 ± 3 | 62.8 ± 2.9 | 121.9 ± 0.48
19 | COc1ccc(-c2ccc3cc(C(=O)O)ccc3c2)cc1C12CC3CC(CC(C3)C1)C2 [Adapalene] | 119 ± 6.1 | 81.4 | 92.2 ± 40 | 95.5 | 139 ± 23 | 82.7 | 179 ± 28 | 83.8 ± 12 | 114 ± 18

Row | Compound | cell viability [1] | cell viability [2] | cell viability [3] | cell viability [4] | cell viability [5] | cell viability [6] | cell viability [7] | cell viability [8] | cell viability [9]
20 | CN(C)CCC=C1c2ccccc2CCc2ccccc21.Cl [Amitriptyline HCl] | 103 ± 18 | 99.2 | 87.6 ± 6.1 | 83.2 | 105 ± 9.9 | 135 | 74.5 ± 4.4 | 100 ± 1.1 | 114 ± 2.5
21 | CC(c1cc2ccccc2s1)N(O)C(N)=O (stereo not drawn) [Zileuton] | 101 ± 13 | 136 | 105 ± 10 | 101 | 134 ± 24 | 128 | 112 ± 4 | 112 ± 21 | 134 ± 13
22 | CC(=O)O.C[C@H](N)C(=O)O.NCCCC[C@H](N)C(=O)O.N[C@@H](CCC(=O)O)C(=O)O.N[C@@H](Cc1ccc(O)cc1)C(=O)O [glatiramer acetate] | 94.3 ± 13 | 136 | 108 ± 11 | 108 | 171 ± 16 | 125 | 118 ± 10 | 95.9 ± 38 | 145 ± 6.9
23 | Cc1cc(C2CCCCC2)n(O)c(=O)c1 [Ciclopirox] | 93 ± 59 | 67.7 | 26.8 ± 3.4 | 51.7 | 73.9 ± 3.7 | 117 | 92.7 ± 3.6 | – | 94.5 ± 12
24 | CS(=O)(=O)N1CCN(Cc2cc3nc(-c4cccc5[nH]ncc45)nc(N4CCOCC4)c3s2)CC1 | 190 ± 66 | 94.8 | 89.23 ± 0.75 | 114 | 90.7 ± 3.3 | – | 88.5 ± 15 | 63.7 ± 3.2 | –
25 | Nc1nc(F)nc2c1ncn2C1OC(CO)C(O)C1O (stereo not drawn) [Fludarabine] | 131 ± 27 | 134 | 103 ± 10 | 116 | 165 ± 10 | 171 | 105 ± 4 | 106 ± 2 | 121 ± 8.2
26 | Cl.Nc1ncnc2nc[nH]c12 [Adenine HCl] | 124 ± 9.7 | 126 | 112 ± 4.7 | 117 | 87.7 ± 10 | 147 | 165 ± 5.9 | 106 ± 4.3 | 101 ± 7.6
27 | CC(C)(C)c1nc(-c2cccc(NS(=O)(=O)c3c(F)cccc3F)c2F)c(-c2ccnc(N)n2)s1 | 118 ± 12 | 125 | 98.9 ± 1.2 | 119 | 187 ± 54 | 73.6 | 122 ± 12 | 116 ± 4.4 | 91.4 ± 15
28 | CC(C)NCC(O)c1ccc(O)c(O)c1.Cl (stereo not drawn) [Isoprenaline HCl] | 95.7 ± 15 | 108 | 87.2 ± 13 | 90.3 | 76.2 ± 2 | 122 | 91.9 ± 9.1 | 77.2 ± 5.8 | 113 ± 7.1
29 | COc1cc2nccc(Oc3ccc(NC(=O)C4(C(=O)Nc5ccc(F)cc5)CC4)cc3)c2cc1OC | 108 ± 6.6 | 114 | 91.5 ± 2 | 88.9 | 97.7 ± 13 | 93.8 | 88.3 ± 15 | 90.1 ± 11 | 116 ± 3.4
30 | CC(C)C1C(=O)NC(CCCN=C(N)N)C(=O)NCC(=O)NC(CC(=O)O)C(=O)NC(Cc2ccccc2)C(=O)N1C (stereo not drawn) [Cilengitide] | 114 ± 9.1 | 76.7 | 125 ± 49 | 97.4 | 124 ± 12 | 91 | 84.4 ± 5.5 | 94.1 ± 6.8 | 143 ± 14
31 | O=C(NS(=O)(=O)c1ccc(Br)s1)c1ccc(Cl)cc1Cl [Tasisulam] | 183 ± 32 | 126 | 84.1 ± 17 | 148 | 158 ± 6 | – | 115 ± 25 | 167 ± 16 | 172 ± 15
32 | CC(=O)OCC(=O)NCCCOc1cccc(CN2CCCCC2)c1.Cl [Roxatidine Acetate HCl] | 175 ± 22 | 118 | 121 ± 11 | 120 | 141 ± 22 | 131 | 95.5 ± 9.9 | 106 ± 3.1 | 128 ± 15
33 | C[N+](C)(C)CC(=O)[O-] [Betaine] | 107 ± 33 | 140 | 103 ± 12 | 90.7 | 140 ± 1.5 | 116 | 106 ± 5.9 | 99.7 ± 16 | 90 ± 12
34 | Cc1nccn1CC1CCc2c(c3ccccc3n2C)C1=O.Cl.O.O (stereo not drawn) [Ondansetron hydrochloride dihydrate] | 101 ± 12 | 82.1 | 117 ± 49 | 107 | 143 ± 6 | 106 | 83.84 ± 0.49 | 88.3 ± 12 | 68.2 ± 14
35 | CCCCNc1ccc(C(=O)OCCN(C)C)cc1.Cl [Tetracaine HCl] | 130 ± 19 | 134 | 105 ± 25 | 121 | 122 ± 19 | 99 | 90.7 ± 13 | 92.2 ± 17 | 103.43 ± 0.084
36 | CCCC(NC(C)C(=O)N1C(C(=O)O)CC2CCCCC21)C(=O)OCC (stereo not drawn) [Perindopril] | 110.1 ± 0.73 | 111 | 131 ± 35 | 111 | 134 ± 4.2 | 94.2 | 103 ± 2.7 | 102 ± 5.3 | 101 ± 2.5
37 | CC(C)C(N)C(=O)OCCOCn1cnc2c(=O)nc(N)[nH]c21.Cl (stereo not drawn) [Valaciclovir HCl] | 71.5 ± 40 | 128 | 94.3 ± 3 | 88.8 | 94.7 ± 8.2 | 106 | 91.8 ± 12 | 102 ± 19 | 169 ± 13
38 | CC(C)(O/N=C(\C(=O)N[C@@H]1C(=O)N2C(C(=O)[O-])=C(C[n+]3ccccc3)CS[C@H]12)c1csc(N)n1)C(=O)O [Ceftazidime] | 101 ± 17 | 98.6 | 97.7 ± 0.81 | 81.6 | 119 ± 8.4 | 149 | 120 ± 15 | 120 ± 3.6 | 99.7 ± 8.2
